Laboratory results taken from PubChem BioAssay (NCATS).
Inconclusive results are not listed. The source made the active and inactive calls. Unless noted, calls follow the shape of the dose curve; as a rule, active = well fitted cell-killing curve with a large enough effect; inconclusive = small, poorly fitted or top-dose-only effect, or effect the other way; inactive = no such curve, though single readings can be large or run the other way.

Legend:
[1] = Quantitative High-Throughput drug screen in 47 multiple myeloma cell lines against the NCATS MIPE library collection: L363_DSMZ cell viability assay (AID 1918984); also: nearly all actives have a fitted effect of over 40% in size
In short: (§1)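 Inhibition of viability over 48 h was scored by ATP content (CellTiter-Glo) in 500-cell wells. Zero and full viability were defined by media-only and DMSO-only wells.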

[2] = Quantitative High-Throughput drug screen in 47 multiple myeloma cell lines against the NCATS MIPE library collection: KMS34_JCRB cell viability assay (AID 1918985); also: potency is read from the fitted curve at half-maximal effect; nearly all actives have a fitted effect of over 40% in size
In short: as §1

[3] = Quantitative High-Throughput drug screen in 47 multiple myeloma cell lines against the NCATS MIPE library collection: OCIMY7_PLB cell viability assay (AID 1918987); also: potency is read from the fitted curve at half-maximal effect; nearly all actives have a fitted effect of over 65% in size
In short: as §1

[4] = Quantitative High-Throughput drug screen in 47 multiple myeloma cell lines against the NCATS MIPE library collection: OCIMY5_PLB cell viability assay (AID 1918988); also: potency is read from the fitted curve at half-maximal effect; nearly all actives have a fitted effect of over 65% in size
In short: as §1

[5] = Quantitative High-Throughput drug screen in 47 multiple myeloma cell lines against the NCATS MIPE library collection: XG6_PLB cell viability assay (AID 1919865); also: potency is read from the fitted curve at half-maximal effect; nearly all actives have a fitted effect of over 40% in size
In short: as §1

[6] = Quantitative High-Throughput drug screen in 47 multiple myeloma cell lines against the NCATS MIPE library collection: VP6_DJ cell viability assay (AID 1919867); also: potency is read from the fitted curve at half-maximal effect; nearly all actives have a fitted effect of over 40% in size
In short: as §1

[7] = Quantitative High-Throughput drug screen in 47 multiple myeloma cell lines against the NCATS MIPE library collection: UTMC2_PLB cell viability assay (AID 1919868); conditions: CellTiter-Glo ATP luminescence, 48 h; viability (% of DMSO control): at 45.8 µM (top of the series) unless noted; also: nearly all actives have a fitted effect of over 55% in size; also: potency is read from the fitted curve at half-maximal effect
In short: as §1

[8] = Quantitative High-Throughput drug screen in 47 multiple myeloma cell lines against the NCATS MIPE library collection: PE2_PLB cell viability assay (AID 1919869); also: potency is read from the fitted curve at half-maximal effect; nearly all actives have a fitted effect of over 35% in size
In short: as §1

[9] = Quantitative High-Throughput drug screen in 47 multiple myeloma cell lines against the NCATS MIPE library collection: PCM6_Riken cell viability assay (AID 1919870); also: nearly all actives have a fitted effect of over 30% in size; also: potency is read from the fitted curve at half-maximal effect
In short: as §1

[10] = qHTS drug screen for cell cycle checkpoint inhibitors in PARPi-resistant BRCA-mutant ovarian cancer cell lines. (AID 1963452; calls by dose curve); conditions: PEO1/OlaR viability, CellTiter-Glo luminescence, 96 h, stronger effect = lower value
In short: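 PEO1, PEO4 and PEO1/OlaR ovarian cancer cells, 600 per well, exposed 96 h at 37C to a dilution series. Viability read by CellTiter-Glo luminescence, normalized to DMSO and empty wells; activity summarized as Z-AUC.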

[11] = Quantitative High-Throughput drug screen in 47 multiple myeloma cell lines against the NCATS MIPE library collection: OPM1_PLB cell viability assay (AID 1918989); also: nearly all actives have a fitted effect of over 40% in size; also: potency is read from the fitted curve at half-maximal effect
In short: as §1

[12] = Quantitative High-Throughput drug screen in 47 multiple myeloma cell lines against the NCATS MIPE library collection: U266_ATCC cell viability assay (AID 1919864); also: nearly all actives have a fitted effect of over 35% in size; also: potency is read from the fitted curve at half-maximal effect
In short: as §1

[13] = Quantitative High-Throughput drug screen in 47 multiple myeloma cell lines against the NCATS MIPE library collection: RPMI8226_ATCC cell viability assay (AID 1919871); also: nearly all actives have a fitted effect of over 30% in size; also: potency is read from the fitted curve at half-maximal effect
In short: as §1

[14] = Quantitative High-Throughput drug screen in 47 multiple myeloma cell lines against the NCATS MIPE library collection: OPM2_DSMZ cell viability assay (AID 1919872); also: nearly all actives have a fitted effect of over 30% in size; also: potency is read from the fitted curve at half-maximal effect
In short: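 Myeloma cells (500 per well) were exposed to MIPE 4.0 compounds by pin transfer and incubated 48 hours at 37C, 5% CO2. Viability was read as ATP by CellTiter-Glo luminescence, normalised to DMSO (100%) and media-only (0%) wells.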

[15] = Quantitative High-Throughput drug screen in 47 multiple myeloma cell lines against the NCATS MIPE library collection: KMS11_JCRBsus cell viability assay (AID 1919873); also: nearly all actives have a fitted effect of over 50% in size; also: potency is read from the fitted curve at half-maximal effect
In short: as §1

[16] = Quantitative High-Throughput drug screen in 47 multiple myeloma cell lines against the NCATS MIPE library collection: KMS28BM_JCRB cell viability assay (AID 1919874); also: nearly all actives have a fitted effect of over 35% in size; also: potency is read from the fitted curve at half-maximal effect
In short: as §1

[17] = Quantitative High-Throughput drug screen in 47 multiple myeloma cell lines against the NCATS MIPE library collection: SKMM1_PLB cell viability assay (AID 1919863); conditions: SKMM1 myeloma viability, CellTiter-Glo ATP, 48 h; viability: stronger effect = lower value; also: potency is read from the fitted curve at half-maximal effect; nearly all actives have a fitted effect of over 35% in size
In short: as §1

[18] = Quantitative High-Throughput drug screen in 47 multiple myeloma cell lines against the NCATS MIPE library collection: XG1_PLB cell viability assay (AID 1919866)
In short: as §1

[19] = qHTS for identification of novel therapeutic agents for treatment of microphthalmiaassociated transcription factor (MiT) renal cell carcinoma (RCC) (AID 1963991; calls by dose curve; also: potency is read from the fitted curve at half-maximal effect); conditions: CellTiter-Glo, 48 h; for z-score: stronger effect = lower value
In short: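 Curves over 11 concentrations were fitted to CellTiter-Glo luminescence, scaled between empty wells (0%) and DMSO (100%) viability. Cells were UOK109, UOK124 and UOK145 TFE3-fusion RCC lines at 500/well, exposed 48 hours at 37 C.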

[20] = measured here: PEO1 parental Z-AUC

With Cc1cnc(-c2cnc(NCCNc3ccc(C#N)cn3)nc2-c2ccc(Cl)cc2Cl)[nH]1 as the molecule, how does the Potency [1] read?
The Potency was “inactive”.

What about the Potency [2] of the same molecule?
Its Potency is 5.9 µM (active).

And the Potency [3]?
The Potency was 4.18 µM (active).

What about the Potency [4] of the same molecule?
The Potency was 20.9 µM (active).

And the Potency [5]?
Its Potency is 6.62 µM (active).

What about the Potency [6] of the same molecule?
Its Potency is 10.5 µM (active).

What about the Potency [7] of the same molecule?
The Potency was 13.2 µM (active).

And the Potency [8]?
The Potency was 23.5 µM (active).

And the Potency [9]?
The Potency was 13.2 µM (active).

What about the Z-AUC [10] of the same molecule?
The Z-AUC was 1.35 (inactive).

And the Z-AUC [10, 20]?
The Z-AUC was 0.904.

And the Z-AUC ([10]; measured here: PEO4 Z-AUC)?
The Z-AUC was 0.844.

For NC(=O)c1cccc2cn(-c3ccc([C@@H]4CCCNC4)cc3)nc12, which Potency [11] is on record?
Its Potency is “inactive”.

And the Potency [12]?
Its Potency is “inactive”.

What about the Potency [6] of the same molecule?
The Potency was 18.7 µM (active).

What about the Potency [7] of the same molecule?
The Potency was “inactive”.

What about the Potency [9] of the same molecule?
Its Potency is “inactive”.

What about the Potency [13] of the same molecule?
Its Potency is “inactive”.

And the Potency [14]?
The Potency was “inactive”.

And the Potency [15]?
Its Potency is “inactive”.

What about the Potency [16] of the same molecule?
The Potency was “inactive”.

And the Z-AUC [10]?
Its Z-AUC is 0.523 (inactive).

And the Z-AUC [10, 20]?
Its Z-AUC is -0.0942.

And the Z-AUC ([10]; measured here: PEO4 Z-AUC)?
Its Z-AUC is 0.435.

What does the source list for Cc1nc2cnc3ccc(C#Cc4cccnc4)cc3c2n1-c1ccc(C(C)(C)C#N)cc1?
Potency [3]: 0.105 µM (active); Potency [4]: 6.62 µM (active); Potency [11]: 0.0526 µM (active); Potency [17]: 3.72 µM (active); Potency [5]: 0.0105 µM (active); Potency [18]: 0.0105 µM (active); Potency [6]: 0.0743 µM (active); Potency [7]: 0.0209 µM (active); Potency [8]: 0.0132 µM (active); Potency [9]: 0.0662 µM (active); Potency [13]: 0.0833 µM (active); Potency [14]: 0.187 µM (active); Potency [16]: 0.372 µM (active); Z-AUC [10]: -0.114 (inactive); Z-AUC [10, 20]: -0.259; Z-AUC ([10]; measured here: PEO4 Z-AUC): -0.412; Potency ([19]; TFE3-RCC UOK109 viability, active = Z-AUC below -0.8 in all three lines): 0.118 µM (active); z-score ([19]; TFE3-RCC UOK109 viability, measured here: UOK109 Z-AUC): -1.96; z-score ([19]; TFE3-RCC viability, measured here: UOK124 Z-AUC): -4.34; z-score ([19]; TFE3-RCC viability, measured here: UOK145 Z-AUC): -2.15

Which Potency [1] does the source give for Nc1cccc(-c2cc3c(Oc4cccc(O)c4)ncnc3[nH]2)c1 here?
The Potency was “inactive”.

What about the Potency [2] of the same molecule?
Its Potency is 18.7 µM (active).

What about the Potency [3] of the same molecule?
The Potency was 2.64 µM (active).

What about the Potency [4] of the same molecule?
The Potency was 23.5 µM (active).

What about the Potency [11] of the same molecule?
Its Potency is 20.9 µM (active).

And the Potency [5]?
The Potency was 2.09 µM (active).

And the Potency [8]?
Its Potency is 14.8 µM (active).

What about the Potency [16] of the same molecule?
The Potency was 20.9 µM (active).

What about the Z-AUC [10] of the same molecule?
Its Z-AUC is -0.838 (inactive).

And the Z-AUC [10, 20]?
The Z-AUC was -0.58.

What about the Z-AUC ([10]; measured here: PEO4 Z-AUC) of the same molecule?
Its Z-AUC is -0.859.

Which results are given for COc1cc2nccc(Oc3ccc(NC(=O)C4(C(=O)Nc5ccc(F)cc5)CC4)cc3)c2cc1OC?
Potency [2]: 14.8 µM (active); Potency [3]: 18.7 µM (active); Potency [4]: 18.7 µM (active); Potency [11]: 23.5 µM (active); Potency [12]: 20.9 µM (active); Potency [5]: 0.743 µM (active); Potency [6]: 3.72 µM (active); Potency [7]: 20.9 µM (active); Potency [9]: 2.96 µM (active); Potency [13]: 20.9 µM (active); Potency [14]: 23.5 µM (active); Potency [15]: 20.9 µM (active); Z-AUC [10]: -0.0071 (inactive); Z-AUC [10, 20]: 0.252; Z-AUC ([10]; measured here: PEO4 Z-AUC): -0.118

With COc1cccc(-c2ccc(NC(=O)C3=C(C(=O)O)CCC3)c(F)c2)c1 as the molecule, how does the Potency [1] read?
The Potency was “inactive”.

What about the Potency [11] of the same molecule?
The Potency was 6.62 µM (active).

And the Potency [12]?
Its Potency is 13.2 µM (active).

And the Potency [18]?
Its Potency is 4.18 µM (active).

And the Potency [9]?
The Potency was 3.32 µM (active).

And the Potency [13]?
The Potency was 13.2 µM (active).

And the Potency [15]?
Its Potency is 14.8 µM (active).

What about the Potency [16] of the same molecule?
Its Potency is 18.7 µM (active).

What about the Z-AUC [10] of the same molecule?
The Z-AUC was 0.233 (inactive).

And the Z-AUC [10, 20]?
The Z-AUC was 0.433.

What about the Z-AUC ([10]; measured here: PEO4 Z-AUC) of the same molecule?
The Z-AUC was 0.985.

Which Potency [3] does the source give for CC(C)(C)NC(=O)[C@H]1CN(Cc2cccnc2)CCN1C[C@@H](O)C[C@@H](Cc1ccccc1)C(=O)N[C@H]1c2ccccc2C[C@H]1O here?
Its Potency is 10.5 µM (active).

And the Potency [4]?
Its Potency is 26.4 µM (active).

And the Potency [11]?
The Potency was 11.8 µM (active).

What about the Potency [5] of the same molecule?
Its Potency is 23.5 µM (active).

And the Potency [18]?
Its Potency is 2.96 µM (active).

What about the Potency [6] of the same molecule?
The Potency was 7.43 µM (active).

What about the Potency [9] of the same molecule?
Its Potency is 8.33 µM (active).

What about the Potency [15] of the same molecule?
The Potency was 18.7 µM (active).

With CCOC(=O)C1=C(C)NC2=C(C(=O)CC(C)(C)C2)C1c1ccc(-c2ccccc2)cc1 (configuration not stated) as the molecule, how does the Potency [2] read?
The Potency was 18.7 µM (active).

What about the Potency [3] of the same molecule?
Its Potency is 3.72 µM (active).

And the Potency [4]?
Its Potency is 20.9 µM (active).

What about the Potency [11] of the same molecule?
Its Potency is 16.6 µM (active).

What about the Potency [17] of the same molecule?
Its Potency is 23.5 µM (active).

What about the Potency [12] of the same molecule?
Its Potency is 26.4 µM (active).

What about the Potency [7] of the same molecule?
Its Potency is 18.7 µM (active).

And the Potency [8]?
The Potency was 20.9 µM (active).

And the Potency [9]?
Its Potency is 20.9 µM (active).

What about the Potency [13] of the same molecule?
The Potency was 23.5 µM (active).

And the Z-AUC [10]?
The Z-AUC was 0.483 (inactive).

And the Z-AUC [10, 20]?
Its Z-AUC is 0.756.

What about the Z-AUC ([10]; measured here: PEO4 Z-AUC) of the same molecule?
Its Z-AUC is 0.977.
